Most compounds without a hit are left out; they make up all but 2.1% or so of the library.
ARNT-TACC3 inh = ARNT/TACC3 interaction disruption; AlphaScreen His-ARNT PAS-B/GST-TACC3 binding, luminescence; TACC3 fragment carries E629A point mutation; AID 623870; inhibition, % at 9.99 µM; 0.66% of 390,000 active; Q9Y6A5;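 active = mean inhibition of replicates at least 50% and at least half of replicates each reaching 50%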;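 also: 0% = complete ARNT plus TACC3 wells and 100% = ARNT alone without TACC3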
CASP6 VEID inh = inhibitors of human caspase-6; P55212; purified caspase-6, Z-VEID-R110 cleavage fluorescence; inhibition, % at 12.5 µM; 0.53% of 350,000 active; AID 686996;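 active = mean inhibition across replicates at least about 35%, with every replicate also reaching that limit, limit read from the data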;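 also: 0% = median of neutral control wells and 100% = no fluorescence left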
Target sequence (P55212 24-179 limits assumed): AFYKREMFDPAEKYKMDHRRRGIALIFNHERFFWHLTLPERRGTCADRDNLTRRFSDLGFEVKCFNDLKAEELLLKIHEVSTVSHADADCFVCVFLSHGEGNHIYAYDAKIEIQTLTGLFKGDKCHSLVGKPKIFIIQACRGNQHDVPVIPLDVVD
Target sequence (P55212 194-293 limits assumed): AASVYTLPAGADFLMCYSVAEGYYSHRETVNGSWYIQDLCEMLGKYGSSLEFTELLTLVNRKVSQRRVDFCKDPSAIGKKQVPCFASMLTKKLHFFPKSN
SIRT5 block = blocks human SIRT5 desuccinylation of peptide; 1.1% of 330,000 active; inhibition, % at 15 µM; Purified SirT5, succinyl-peptide AMC, trypsin-coupled fluorescence; AID 652115; Q9NXA8; in the data active = inhibition above about 15%
Target sequence (Q9NXA8 whole entry, looked up): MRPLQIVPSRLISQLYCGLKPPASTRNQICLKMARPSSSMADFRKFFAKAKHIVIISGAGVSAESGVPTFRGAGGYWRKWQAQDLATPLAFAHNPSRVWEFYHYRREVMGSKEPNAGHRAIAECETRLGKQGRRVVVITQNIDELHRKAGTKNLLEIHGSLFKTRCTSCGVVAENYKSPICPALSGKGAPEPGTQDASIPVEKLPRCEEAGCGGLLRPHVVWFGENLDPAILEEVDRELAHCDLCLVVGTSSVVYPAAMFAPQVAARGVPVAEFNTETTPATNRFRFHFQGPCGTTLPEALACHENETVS
PfHsp90 yeast 2 = growth inhibition of yeast expressing Plasmodium Hsp90 | inhibition, % at 9.4 µM | 0.32% of 310,000 active | AID 504621 | S. cerevisiae expressing PfHsp90, BacTiter-Glo ATP, 48 h; yeast lacking PDR1 and PDR3 efflux regulators;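 active = every replicate shows inhibition above about 80%, whatever the replicate mean, limit read from the data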;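 also: 0% = DMSO neutral controls and 100% = 20 µM radicicol positive controls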
NSD2 HMT inh = blocks human histone methyltransferase NSD2 | O96028 | NSD2 peptide methylation, AlphaScreen, 120 min | inhibition, % at 12.5 µM | 0.54% of 310,000 active | AID 743445; in the data active = inhibition above about 50%
AlphaScreen ctr = interferes with AlphaScreen signal, flagging false ARNT-TACC3 hits. His-ARNT PASB-GST AlphaScreen artifact counter-screen, luminescence. AC50, µM (doses to about 68 µM), for inactives: top-dose activity change, negative = signal decrease. shares compounds with ARNT-TACC3 inh. 50% of 1,200 active. AID 651705;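 active = every separate test run was called active for a drop in luminescence, with AC50 within twice the top valid dose, actives reach about 71 µM in these data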
Starred values were filed as active, the others as inactive; · = no result given; + = active, no number; [ ] = another dose, or the depositor's remark.

SMILES | ARNT-TACC3 inh | CASP6 VEID inh | SIRT5 block | PfHsp90 yeast 2 | NSD2 HMT inh | AlphaScreen ctr
Cc1[nH][nH]c(=O)c1C(c1c(C)[nH][nH]c1=O)c1cn(Cc2cccc3ccccc23)c2ccccc12 | 26.4* | · | · | -26.3 | · | 46.5µM*
CN1CCc2c(sc3c2C(=O)NC(c2ccccn2)N3)C1 (stereo unspecified) | + | · | · | -27.3 | · | 68.4µM*
O=C(NC1Cc2ccccc2C1)c1cc(-c2ccccc2)on1 | · | · | · | · | · | 1.3%[38 µM]
CN1CCN(C(=O)C[C@H]2C[C@@H]3c4cc(NC(=O)C5CCOCC5)ccc4O[C@@H]3[C@H](CO)O2)CC1 | -6.6 | 1.3 | 0.4 | · | · | ·
Cc1nc(Nc2ccc(C(=O)O)cc2)nc(Nc2ccc(C(=O)O)cc2)c1[N+](=O)[O-] | 63.8* | 5.0 | 11.9 | -5.1 | · | 9.44µM*
O=C(NC1CCCCC1)N[C@@H]1CC[C@H](CCNS(=O)(=O)c2ccc(F)cc2)O[C@@H]1CO | 3.4 | 2.6 | 1.7 | · | · | ·
C[C@H](CO)N1C[C@H](C)[C@@H](CN(C)Cc2ccccn2)Oc2ncc(C#CC3(O)CCCC3)cc2C1=O | 19.0* | -3.3 | 5.0 | · | · | -9.0%[38 µM]
CC1=C(SCc2ccccc2)C(=O)c2ccccc2C1=O | 23.9* | 64.3* | 3.1 | -0.2 | 21.9 | 55.4µM*
O=S(=O)(c1cccc2cccnc12)N1CCN(Cc2ccc(OCCO)cc2)CC1 | 64.2* | -3.8 | -2.0 | · | · | 51.4µM*
Cc1cccc(S(=O)(=O)N[C@H]2CC[C@H](CCn3cc(-c4ccccn4)nn3)O[C@H]2CO)c1 | 90.2* | 0.4 | -0.2 | · | · | 56.7µM*
COCc1cc(CN2CCN(C)CC2)c(O)c2ncccc12 | 66.6* | · | · | 9.9 | 4.1 | 10.1µM*
C[C@H]1CN([C@@H](C)CO)C(=O)c2cc(N(C)C)ccc2O[C@H]1CN(C)S(=O)(=O)c1ccccc1 | · | 0.1 | · | · | · | ·
O=S(=O)(N[C@H]1CC[C@H](CCn2cc(-c3ccccn3)nn2)O[C@H]1CO)c1cccc(F)c1 | 67.0* | -2.4 | 9.9 | · | · | 43.2µM*
CCSc1nnc(NC(=O)C2CCCCC2C(=O)O)s1 (stereo unspecified) | + | · | · | -6.1 | 0.6 | -0.1%
Nc1ccc2nn(-c3ccc(F)cc3)nc2c1 | 16.8* | -0.7 | 1.7 | -2.2 | 4.5 | -25.4%
C[C@@H]1CN([C@H](C)CO)C(=O)c2cccc(NS(C)(=O)=O)c2O[C@@H]1CN(C)S(=O)(=O)c1ccccc1 | · | 1.8 | -2.2 | · | · | ·
FC(F)(F)c1cnc(-c2cnc(-c3ccccn3)nc2)c(Cl)c1 | 55.2* | -3.5 | 1.1 | -35.0 | -5.7 | -16.2%
C[C@H]1CN([C@@H](C)CO)C(=O)Cc2cc(NS(=O)(=O)c3ccc(F)cc3)ccc2O[C@@H]1CN(C)Cc1ccc(C(=O)O)cc1 | -1.1 | -3.3 | 6.7 | · | · | ·
CCC(C)c1c(N)n(S(=O)(=O)c2ccc(C)cc2)oc1=O (stereo unspecified) | 61.1* | -2.8 | · | -24.9 | -2.1 | 34.8µM*
COc1ccc(NC(=O)N[C@H]2CC[C@@H](CCn3cc(-c4ccccn4)nn3)O[C@H]2CO)cc1 | 65.4* | 6.8 | -1.0 | · | · | 40.4µM*
COc1ccc(NC(=O)N[C@H]2CC[C@@H](CCn3cc(-c4ccccn4)nn3)O[C@@H]2CO)cc1 | 95.3* | 1.1 | -0.2 | · | · | 38.7µM*
Cc1ncoc1C(=O)Nc1cccc(Cl)c1 | 33.9 | 4.0 | -3.1 | -7.8 | 0.8 | ·
O=C(C[C@@H]1CC[C@@H](NC(=O)c2ccc(F)cc2)[C@H](CO)O1)NCCc1ccncc1 | -9.9 | -1.0 | 1.3 | · | · | ·
CCOc1ccc(NC(=O)CSc2nnc(C3CC3)n2C)cc1 | 0.8 | -1.8 | -2.6 | -10.1 | -0.7 | ·
COc1ccc(NC(=O)Nc2ccc3c(c2)C(=O)N([C@@H](C)CO)C[C@H](C)[C@H](CN(C)CC2CCCCC2)OCCCC[C@H](C)O3)cc1 | 13.3 | -0.7 | -3.0 | · | · | ·
SMILES | ARNT-TACC3 inh | CASP6 VEID inh | SIRT5 block | PfHsp90 yeast 2 | NSD2 HMT inh | AlphaScreen ctr
O=C(Oc1c(CN2CCOCC2)cc(Cl)c2cccnc12)c1ccccc1Br | 62.8* | -1.5 | -3.0 | 17.2 | -1.2 | 33µM*
O=C(O)CSc1c(O)c2ccccc2[nH]c1=O | 60.3* | 1.6 | 2.5 | -4.8 | -2.4 | -9.6%
O=Nc1ccc(Cl)cn1 | · | 22.7 | · | · | · | ·
Cc1ccc(C)c(NC(=O)CSc2n[nH]c(-c3ccccn3)n2)c1 | 76.5* | 2.3 | -5.5 | 7.4 | -2.5 | 10.4µM*
CC(=O)NC1=NC(=O)/C(=C/c2cn(C(C)=O)nc2-c2ccccc2)S1 | 54.1* | 9.3 | 1.5 | 19.1 | 3.8 | -16.4%
CC(=O)N(C)C[C@H]1Oc2cc(-c3ccc(C#N)cc3)ccc2S(=O)(=O)N([C@H](C)CO)C[C@@H]1C | -1.1 | 3.6 | 0.7 | · | · | ·
CCCC#Cc1ccc2c(c1)O[C@@H](CN(C)C(=O)CN(C)C)[C@H](C)CN([C@H](C)CO)S2(=O)=O | 0.9 | -1.9 | -1.0 | · | · | ·
CCOc1ccc(C2=Nn3c(nnc3-c3ccccn3)SC2)cc1 | 63.2* | · | · | · | 0.2 | -26.9%
Cc1cc(=O)n2c3c(c4c(cc13)c(CN(C)C)cc(=O)n4C)OC2 | 33.7* | 98.9* | 1.7 | -22.5 | · | -21.2%
O=S(=O)(N[C@H]1CC[C@H](CCn2cc(-c3ccccn3)nn2)O[C@@H]1CO)c1cccc(F)c1 | 78.5* | 3.3 | 1.0 | · | · | 34.2µM*
COc1ccccc1S(=O)(=O)N1CC[C@@H]2[C@@H](CO)Nc3ccc(-c4cccc(C#N)c4)cc3[C@@H]21 | 8.6 | · | · | · | · | ·
CCc1nnc(NC(=O)CSc2nncc(=O)n2N)s1 | -6.2 | 2.2 | -1.0 | -3.9 | -3.7 | ·
O=c1cc(-c2ccc(O)cc2)oc2c(-c3c(O)cc(O)c4c(=O)cc(-c5ccc(O)cc5)oc34)c(O)cc(O)c12 | 4.8 | 11.2 | · | 2.4 | · | ·
CC(C)CC#Cc1ccc([C@@H]2[C@H](CO)N3C(=O)CN(C(=O)c4ccccn4)C[C@@H]23)cc1 | · | -0.2 | 0.8 | · | · | ·
O=S(=O)(NC1CCN(Cc2ccc(OCCO)cc2)CC1)c1cccc2cccnc12 | 112.9* | 1.0 | · | · | · | 24.8µM*
O=S(=O)(N[C@H]1CC[C@@H](CCn2cc(-c3ccccn3)nn2)O[C@@H]1CO)c1cccc(F)c1 | 67.7* | -1.2 | 0.2 | · | · | 33.6µM*
CO[C@H]1CN(C)C(=O)c2ccc(NS(C)(=O)=O)cc2OC[C@H](C)N(C)C[C@H]1C | -1.6 | -0.2 | -1.4 | · | · | ·
O=C1Cc2ccccc2N1c1c(Cl)cccc1Cl | 0.5 | · | · | 4.4 | -0.6 | ·
COc1ccccc1N1CCN(Cc2ccc(O)c3ncccc23)CC1 | 70.0* | · | · | -26.2 | 27.4 | 2.75µM*
Cn1cnc(S(=O)(=O)N2C[C@H](O)COC[C@H]3O[C@@H](CC(=O)NCc4cc(F)cc(F)c4)CC[C@@H]32)c1 | -2.5 | -0.1 | 0.4 | · | · | ·
O=C(CCN1C(=O)c2cccnc2C1=O)NC1CCCCCC1 | 59.2* | · | · | -15.4 | 2.7 | -13.0%

Bioassay records deposited in PubChem by Broad Institute.
